Screening data: PubChem, National Center for Advancing Translational Sciences (NCATS)
p53null 39C kill = p53 null cell cytotoxicity, nonpermissive temperature; 0.97% of 55,000 active; H1299 p53-null (neo) cells, 39C, ATPlite viability, 24 h; Potency, µM (doses to about 46.1 µM), inactives show at the highest dose activity, negative = cell killing, usual class: cytotoxic; AID 904;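 also: potency is read from the fitted curve at half-maximal effect; 0% = DMSO only and -100% = full killing by 100 µM tamoxifen; nearly all actives have a fitted effect of over 50% in size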
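Temperature-shift cytotoxicity format: compound titrations on p53-null or A138V-expressing H1299 cells held 24 hr at 39C, cell ATP then measured, AC50 from Hill model.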
FH mod = Identification of activators of human fumarate hydratase by quantitative high-throughput screening. 0.22% of 54,000 active. AID 1347055, 2019. Potency, µM (doses to about 79.9 µM), for inactives: at the top dose activity change, negative = inhibition, hits mostly inhibitors. FH coupled MDH/diaphorase resazurin fluorescence, 15 min. Fumarate hydratase, mitochondrial (Homo sapiens), P07954; also: potency is read from the fitted curve at half-maximal effect; % is scaled to controls: 0 for no effect and ±100 for the full control effect; the screen sought activators but most active calls are inhibition curves; nearly all actives have a fitted effect of over 45% in size
GPR32 ag = GPR32 (DRV1) agonism, beta-arrestin recruitment; activation, % at 76.9 µM; O75388; CHO-K1 GPR32 beta-arrestin PathHunter luminescence, 90 min; zero percent set by DMSO-only wells; 2.5% of 48,000 active; AID 1346428;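 active = activation of at least 60% and not above a set upper limit, about 1 call in 100 departs from these limits; inconclusive = activation of 40% to 60%, or above that upper limit; inactive = activation under 40%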; also: 0% is about no effect
Target sequence (O75388 whole entry, looked up): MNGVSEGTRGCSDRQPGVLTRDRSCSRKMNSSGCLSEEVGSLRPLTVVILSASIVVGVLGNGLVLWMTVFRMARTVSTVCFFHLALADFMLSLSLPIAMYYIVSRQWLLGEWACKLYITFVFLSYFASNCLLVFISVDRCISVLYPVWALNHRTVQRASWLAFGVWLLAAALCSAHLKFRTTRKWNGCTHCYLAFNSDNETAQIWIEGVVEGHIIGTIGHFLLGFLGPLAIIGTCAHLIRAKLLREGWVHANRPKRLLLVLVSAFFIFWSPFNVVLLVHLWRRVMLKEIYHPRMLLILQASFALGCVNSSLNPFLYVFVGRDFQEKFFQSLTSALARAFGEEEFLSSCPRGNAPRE
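Engineered CHO-K1 line co-expressing GPR32-ProLink and EA-beta-arrestin. Compound treatment lasted 90 min at 37 °C. Luminescence was recorded after 1 h with substrate at ambient temperature, relative to DMSO basal wells.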
GALC G270D act = galactocerebrosidase G270D activity enhancement, cell-based; 145M-Twi-hGALC-G270D cells (Twitcher mouse brain line with human GALC G270D), HMU-beta-Gal fluorescence, 48 h; P54803; 0.1% of 45,000 active; Potency, µM (series often up to 57.5 µM), actives largely listed as activators; also: potency is read from the fitted curve at half-maximal effect; 0% is about no effect; nearly all actives have a fitted effect of over 65% in size
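Mutant human GALC (G270D), stably expressed in a Twitcher mouse brain cell line lacking endogenous GALC, is measured in live-treated cells via 6-hexadecanoylamino-4-methylumbelliferyl-β-galactoside hydrolysis (0.1 mM final, pH 5.2) with fluorescent detection.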
p53null 32C tox = p53 null cell cytotoxicity, permissive temperature; 0.62% of 55,000 active; Potency, µM (titrated, usually from 46.1 µM), for inactives: at the top dose activity change, negative = cytotoxicity, usual class: cytotoxic; AID 903; H1299-neo p53 null cells, ATP luminescence, 24 h, 32C;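 also: potency is read from the fitted curve at half-maximal effect; 0% = DMSO only and -100% = full killing by 100 µM tamoxifen; nearly all actives have a fitted effect of over 55% in size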
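Cytotoxicity: H1299-neo (no p53), 32C, 24 h treatment. Concentrations up to 46 uM. Readout cellular ATP, luminescence. Normalization to DMSO basal and tamoxifen 100 uM maximal kill.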
NTMT1 inhibitor = NTMT1 methyltransferase inhibition; 2.5% of 59,000 active; Potency, µM (titrated, usually from 114 µM), for the others: at the top dose activity change, negative = inhibition, hits mostly inhibitors; Q9BV86; NTMT1 MTase-Glo SAH luminescence, purified enzyme;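 also: potency is read from the fitted curve at half-maximal effect; plate controls were DMSO vehicle for no effect and no enzyme for full effect; nearly all actives have a fitted effect of over 65% in size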
Target sequence (Q9BV86 whole entry, looked up): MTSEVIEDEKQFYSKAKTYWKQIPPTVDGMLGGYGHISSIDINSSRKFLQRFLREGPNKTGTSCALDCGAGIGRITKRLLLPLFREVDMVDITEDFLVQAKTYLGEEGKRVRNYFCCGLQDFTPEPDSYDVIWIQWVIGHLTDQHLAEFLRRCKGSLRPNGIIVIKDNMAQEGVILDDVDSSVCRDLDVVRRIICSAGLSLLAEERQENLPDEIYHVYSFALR
Numbers without * were called inactive; i = inactive; ? = inconclusive; . = no result shown; ! = repeats disagree; [ ] = dose if it differs, or a comment. This is a sample that favours compounds with a hit; in the whole collection about 3.9% have one here. Unless noted, calls follow the shape of the dose curve; as a rule, active = well fitted curve in the direction sought with a large enough effect; inconclusive = small, poorly fitted or top-dose-only effect, or another doubt; inactive = no such curve, though single readings can be large; an effect the other way counts as inactive or inconclusive.

SMILES	p53null 39C kill	FH mod	GPR32 ag	GALC G270D act	p53null 32C tox	NTMT1 inhibitor
Cc1ccc(-c2ccc(CNc3nc(-c4ccccc4C(C)C)nc4ccccc34)cc2)cn1	.	.	.	.	.	2%
CCOc1cc(C(C)(C)C)ccc1C1=NC(C)(c2ccc(Cl)cc2)C(C)(c2ccc(Cl)cc2)N1C(=O)N1CCN(CCCS(C)(=O)=O)CC1 (stereo not drawn)	.	?	.	.	.	0%[57.5 µM]
N#Cc1ccc2ncnc(NCCc3ccccc3)c2c1	.	-1%	.	.	.	4%[57.5 µM]
CCCCc1ccc(-n2nc3cc(C)c(NC(=O)Cc4ccccc4)cc3n2)cc1	1%	3%	-65	i	-7%[9.22 µM]	79µM*
O=C(Nc1ccc(OCc2cc(=O)n3ccsc3n2)cc1)c1ccc(F)cc1	0%	1%	10	i	-5%	8%
CCCSc1ncc(Cl)c(C(=O)Nc2ccc(S(=O)(=O)N(C)c3ccccc3)cc2)n1	22%	-18%	-22	i	0%	3%
Cc1ccc(NS(=O)(=O)c2ccc3c(c2)CCC(=O)N3C)cc1Cl	.	.	.	.	.	-4%
COc1ccc(C(=O)Nc2ccc3oc(-c4cccc5c(Br)cccc45)nc3c2)cc1	6%	-9%	47	i	-2%	6%
C#C[C@]1(O)CC[C@H]2[C@@H]3CCc4cc(OC5CCCC5)ccc4[C@H]3CC[C@@]21C	.	?	68*	i	.	16%[57.5 µM]
CC1=C(C)C(=O)OC(C(C)C2C(O)CC3C4C5OC5C5(O)CC(OC6OC(CO)C(OC7OC(C)C(O)C(O)C7O)C(O)C6O)CC(O)C5(C)C4CCC32C)C1 (stereo not drawn)	.	10%[20.6 µM]	.	.	.	-5%[12.6 µM]
O=C(OC[C@H]1O[C@@H](Oc2ccccc2COC(=O)C2(O)C=CCCC2O)[C@H](O)[C@@H](O)[C@@H]1O)c1ccccc1 (stereo partly drawn)	.	2%[53.3 µM]	.	.	.	-1%[29.8 µM]
CN(C)c1ccc(O)c2c1C[C@H]1C[C@H]3[C@H](N(C)C)C(=O)C(C(N)=O)=C(O)[C@@]3(O)C(=O)C1=C2O	.	-6%[53.3 µM]	-60	i	.	79µM*!
Cc1ccc(C(CC(=O)NCC2(c3ccccc3)CCCC2)c2ccccc2)c(O)c1 (stereo not drawn)	?	.	63*	.	-5%	.
CC(=O)NC(C)c1cnc(-c2cnc(Oc3ccc(OC(C)C)cc3)s2)s1 (stereo not drawn)	.	4%	.	.	.	0%[57.5 µM]
CC(C)(C)c1ccc(C(=O)Nc2ccc(OCc3cc(=O)n4ccsc4n3)cc2)cc1	-15%	-1%	87*	i	?	-2%
Cc1nc2c(C(=O)NCCc3ccc(Cl)cc3)c[nH]n2c(=O)c1Cc1ccc(Cl)cc1	20µM*	?	17	i	?	-5%
C[C@H](Oc1cc(-c2cnn(C3CCNCC3)c2)cnc1N)c1c(Cl)ccc(F)c1Cl	.	-3%	.	.	.	?
Cc1ccc(/C=C/c2onc(C)c2S(=O)(=O)N2CCC(C(=O)NCc3ccco3)CC2)cc1	0%	-4%	88*	i	-2%	-3%
CCOc1ccc(C(Nc2ccccn2)c2ccc3ccc(C)nc3c2O)cc1C (stereo not drawn)	.	1%	.	.	.	20%[57.5 µM]
Cc1ccccc1-c1nc2ccccc2[nH]1	-1%	.	.	.	-15%	.
CNC(=O)C1=C(C)NC(Nc2nc3ccccc3o2)=NC1c1nn(C)cc1Cl (stereo not drawn)	.	.	.	.	.	14%
O=C1OC2(c3ccc(O)cc3Oc3cc(O)ccc32)c2ccccc21	.	-26%[53.3 µM]	111*	i	.	16%[57.5 µM]
O=c1c2ccccc2nc2sc(Nc3ccc4c(c3)CNC4)nn12	.	.	.	.	.	50µM*
CCCc1oc2ccc(NS(=O)(=O)c3ccc(OCC)cc3)cc2c1C(=O)OCC	18µM*	?	-32	i	39%	12%
O=C(NCc1ccc(S(=O)(=O)c2cccc(C(F)(F)F)c2)cc1)c1cnc2[nH]ncc2c1	.	.	.	.	.	19%
SMILES	p53null 39C kill	FH mod	GPR32 ag	GALC G270D act	p53null 32C tox	NTMT1 inhibitor
COc1cc(O)c(C(CC(=O)N2CCCC(C(C)C)C2)c2ccc3c(c2)OCO3)c(OC)c1 (stereo not drawn)	.	.	.	.	.	12%[228 µM]
COc1ccc(CCc2nc3cc(-c4c(C)noc4C)ccc3n2C[C@H](C)N2CCOCC2)cc1Cl	.	-2%	.	.	.	0%[57.5 µM]
Cc1ccc(CN2C(=O)C(=O)c3cc(Br)cc(C)c32)cc1	11µM*	-17%	-53	i	?	-3%
COc1ccc(N2CCN(c3oc(/C=C/c4ccccc4OC)nc3C#N)CC2)cc1	-10%	-18%	-35	i	-4%	89µM*
CCC(CC)C(c1ccc(Nc2nc3ccccc3s2)cc1)n1cncn1 (stereo not drawn)	.	-23%	.	.	.	-3%[57.5 µM]
COc1ccc(-n2c(=O)c3ccc(C(=O)NCc4ccc(C)cc4)cc3n(CC(=O)Nc3ccc(C)cc3)c2=O)cc1	?	12%	-3	i	?	10%
Cc1ccc(Nc2nc(C(N)=O)c(NC(=O)c3ccccc3Br)s2)cc1	11%	-7%	61*	i	-12%	?
COc1ccc(CCNc2oc(COc3cccc(C)c3)nc2C#N)cc1OC	49%	?	111*	i	3%	7%
CCN1CCOC(=O)C1CC(=O)Nc1cc(C)ccc1OC (stereo not drawn)	.	-4%	-53	i	.	1%
COc1cc(O)c(C(CC(=O)N2CCCC(C(=O)c3ccccc3)C2)c2ccc3c(c2)OCO3)c(OC)c1 (stereo not drawn)	.	.	.	.	.	8%[228 µM]
CCC(C(=O)Nc1c(C)cc(C)cc1C)n1c(=O)c(-c2ccccc2NC(C)=O)nc2ccccc21 (stereo not drawn)	21%	-8%	0	i	-2%	89µM*
Cc1cccc(-n2ncc3c(NC4CCCC4)ncnc32)c1	36%	-5%	114*	i	13µM*	?
C/C=C/C[C@@H](C)C(=O)[C@H]1C(=O)N[C@@H](C(C)C)C(=O)N(C)CC(=O)N(C)[C@@H](CC(C)C)C(=O)N[C@@H](C(C)C)C(=O)N(C)[C@@H](CC(C)C)C(=O)N[C@@H](C)C(=O)N[C@H](C)C(=O)N(C)[C@@H](CC(C)C)C(=O)N(C)[C@@H](CC(C)C)C(=O)N(C)[C@@H](C(C)C)C(=O)N1C	.	.	.	.	.	0%[57.5 µM]
